# Only a selection was taken, and hits are over-represented in it overall.
# Dicer processing = blocks human Dicer maturation of pre-miR-21; Q9UPY3; cat-ELCCA pre-miR-21 Dicer processing, chemiluminescence; active compounds read high; z-score at 25 µM; 47,000 compounds, 6% hits; AID 1347074; in the data active = z-score above about 3, passing the limit was not always enough;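 note: plate controls were vehicle for no effect and no enzyme for full effect; higher signal means more uncleaved substrate so more Dicer inhibition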
# An asterisk follows results filed as active.
SMILES,Dicer processing
Nc1nc2c(c(=O)[nH]1)C(c1ccc3c(c1)OCO3)CC(=O)N2 (stereo unspecified),3.5
Cc1cc(NC(=O)Nc2cc(C(F)(F)F)cc(C(F)(F)F)c2)nn1-c1ccccc1,1.7
COc1ccc(-c2ccc(-c3noc(-c4cccc(OC)c4)n3)c(OC)n2)cc1,-0.9
CCOC(=O)C1=C(C)Nc2nnnn2C1c1cc(Br)ccc1OCC (stereo unspecified),1.5
COc1ccc(C2CC(=O)C3=C(C2)Nc2ccccc2NC3c2ccc(Cl)cc2)cc1OC (stereo unspecified),2.4
O=C(CSC1=NCCS1)Nc1nccs1,4*
CC(=O)OC[C@H]1O[C@@H](Oc2ccccc2)[C@H](OC(C)=O)[C@@H](OC(C)=O)[C@H]1OC(C)=O,0.74
O=C(CCn1nnc(-c2cccc(Cl)c2Cl)n1)N/N=C/c1ccccc1Cl,3.2*
CCCCn1c(C2CC(=O)N(c3ccccc3)C2)nc2ccccc21 (stereo unspecified),-1.2
COc1cccc(C2C(C(=O)OC(C)C)=C(C)N=C3SCCC(=O)N32)c1 (stereo unspecified),-1.4
CCOc1cc(CO)ccc1OCc1ccc(C(=O)O)cc1,0.14
Cc1cc2nc(-c3cccc(Br)c3)cc(C(F)(F)F)n2n1,-1.5
N#CC1=C(N)Oc2n[nH]c(-c3ccccc3)c2C1c1ccc(Cl)cc1 (stereo unspecified),-5.1
Cc1ncc(-c2nnnn2-c2ccccc2)c(-c2cccc(Cl)c2)n1,0
CSc1sc(C#N)c2c1/C(=N\O)CCC2,4.4*
COCCCNC(=S)NNC(=O)c1ccc(C(F)(F)F)cc1,-4.6
c1ccc(-c2nnc3sc(-c4ccco4)nn23)cc1,3*
COc1ccccc1C1C(C(=O)OC(C)C)=C(C)NC2=C1C(=O)CC(c1ccccc1)C2 (stereo unspecified),1.8
CN(Cc1ccccc1)C(=O)Nc1ccccc1,3.7*
CC(C)(O)c1cc(C(F)(F)F)cc(C(F)(F)F)c1,0.04
CCOC(=O)c1cnc2cc(-c3ccc(C(C)(C)C)cc3)[nH]n2c1=O,1.5
Cc1[nH]nc(-c2ccc(O)cc2O)c1Oc1ccccc1,-1.1
O=C(CSc1nnc2ccccn12)Nc1ccc(Cl)cc1,0.1
O=C(c1ccc(Cl)cc1)N1c2ccccc2OC1c1ccc2c(c1)OCO2 (stereo unspecified),0.03
O=[N+]([O-])c1cccnc1Sc1nnc(-c2ccccc2)o1,-1.2
SMILES,Dicer processing
CCOC(=O)c1cccc(CO/N=C(\C)c2ccc(Cl)c(Cl)c2)c1,-1.4
CCC12CN3CC(CC)(CN(C1)C3c1ccccc1)C2=O (stereo unspecified),5.5*
Cc1cccc(CNCc2ccc3c(c2)OCO3)c1,0.66
CCCCN1CN=C(Nc2nc(C)c3cc(OCC)ccc3n2)NC1,1.2
O=C(Cn1cc(C(=O)c2ccco2)c2ccccc21)Nc1ccc(Cl)cc1,-0.83
CC1CCN(C(=O)Cn2nnc3sc4c(c3c2=O)CCCC4)CC1,3.5*
Cc1nn2c(-c3cccc(NS(=O)(=O)c4ccc(Cl)cc4)c3)nnc2c2ccccc12,2.5
CCOc1ccc(OCC)c2sc(C)nc12,3.2*
O=C(O)c1ccc2nsnc2c1,1
CCCCCOC(=O)C1=C(C)NC2=C(C(=O)CCC2)C1c1ccccc1OCCC (stereo unspecified),0.33
O=C(NCC1CCCO1)C1Sc2nnc(-c3ccccc3)n2NC1c1ccc(F)cc1 (stereo unspecified),-0.07
Cc1ccc2ncnc(NCc3ccco3)c2c1,4.5*
O=c1[nH]c(=O)n(CCc2ccccc2)c2c1CN(C1CCCCC1)CN2,1
O=C(Cn1nc2sc3ccccc3n2c(=O)c1=O)c1ccc(Cl)cc1,7.1
COc1cccc(Nc2cc(C)nc3ncnn23)c1,7.4
Cn1c(=O)c(C(=O)NCc2ccccn2)c(O)c2ccccc21,10*
COc1ccc(-c2noc(-c3ccc(OC)c(OC)c3)n2)cc1OC,-0.23
COc1ccc(O)c(C2=NN3C(C2)c2ccccc2OC3c2ccccc2F)c1 (stereo unspecified),6.9*
O=c1c2cnn(-c3ccccc3)c2ncn1/N=C/c1ccc(OCc2ccccc2)cc1,-0.77
CCOC(=O)c1sc(SCc2ccc(Cl)cc2)c2c1CCCC2=O,-1.4
Cc1ccc(-c2nc(-c3ccccc3)no2)cc1,0.12
CC(C)OC(=O)C1C(=O)CC(C)(O)C(C(=O)OC(C)C)C1c1ccc(C(C)C)cc1 (stereo unspecified),-0.26
CCCCCCSc1nnc2[nH]c(=O)cc(N)n12,3.8*
COc1ccc(/C(O)=C2/C(=O)C(=O)N(CC3CCCO3)C23C(=O)N(C)c2ccccc23)cc1C (stereo unspecified),2.2
C/C(=N\NC(=O)N/N=C(\C)c1ccc([N+](=O)[O-])cc1)c1ccc([N+](=O)[O-])cc1,-1.2
SMILES,Dicer processing
O=C1c2oc3ccc(Br)cc3c(=O)c2C(c2ccc(O)cc2)N1Cc1ccccc1 (stereo unspecified),0.09
COc1ccc(C2CC(=O)C3=C(C2)Nc2ccccc2NC3c2ccc(F)cc2)cc1 (stereo unspecified),1.6
O=C(NC1CCCC1)c1cc2n(n1)C(C(F)(F)F)CC(c1ccco1)N2 (stereo unspecified),-0.7
COc1ccccc1C1CCN(S(=O)(=O)c2ccc(Br)cc2OC)CC1,0.07
CCOC(=O)COc1ccc2c(C)cc(=O)oc2c1,-0.73
O=C1C(=O)N(CCCN2CCOCC2)C(c2cccs2)/C1=C(\O)c1ccc(Cl)cc1 (stereo unspecified),1.6
Cc1cccc(NC(c2ccccc2)c2ccc3ccc(C)nc3c2O)n1 (stereo unspecified),1.7
COc1cc(C)nc(N(CCO)CCO)n1,5.9*
CCC(=O)Oc1c(C)cc(O)c2ccccc12,-1.2
O=C(Cn1cc(C(=O)c2ccco2)c2ccccc21)NCC1CCCO1 (stereo unspecified),-1.4
Fc1ccc(Nc2nc(-c3ccncc3)cs2)cc1,2.2
COC(=O)c1sc(N2C(=O)C(=O)/C(=C(/O)c3ccc(Cl)cc3)C2c2ccc(OC)cc2)nc1C (stereo unspecified),1.9
O/N=C/c1c(-c2ccccc2Cl)[nH]c2ccccc12,1.7
COC(=O)c1noc(-c2ccc(F)cc2)n1,-0.21
CN(CCOC(=O)c1ccco1)C(C)(C)C,3.4*
COc1nc2c(c(-c3ccc(Cl)cc3Cl)c1C#N)Cc1ccccc1-2,-0.49
CN1CCN(CC(=O)N2CCc3ccccc32)CC1,1.6
O=[N+]([O-])c1ccsc1Sc1ccc(C(F)(F)F)cn1,-0.18
Cn1c(=O)c2c(ncn2CC(=O)Nc2ccc3c(c2)OCCO3)n(C)c1=O,0.53
O=[N+]([O-])c1ccc(Sc2c(-c3ccccc3)nc3sc4ccccc4n23)cc1,-1
Cc1nc(N2CCCCC2)c(C#N)c(C)c1[N+](=O)[O-],4.5*
Cc1ccc(S(=O)(=O)CCSC2=CC(=O)CC(C)(C)S2)cc1,-3.2
O=C(N/N=C/c1ccc(Cl)cc1)c1cc(=O)nc2sccn12,0.42
Cc1onc(-c2c(Cl)cccc2Cl)c1NC(=O)N(C)c1c2c(nn1C)CCCC2,-0.51
CC(=Nc1ccc(Cl)cc1)c1ccsc1,0.26
SMILES,Dicer processing
O=C(NCc1cccs1)Nc1cc2ccccc2s1,-1.3
CCOC(NC(=O)Nc1ccc(Br)cc1)(C(F)(F)F)C(F)(F)F,1.2
CNS(=O)(=O)c1ccc(C)c(-c2nnc3c4ccccc4c(C)nn23)c1,4.5*
COC(=O)c1cc(=O)n2c(nc3cc(C(F)(F)F)ccc32)s1,-0.9
CCCCn1c(Oc2ccccc2Cl)nc2c1c(=O)n(C)c(=O)n2C,0.58
CSc1sc(Br)c(Cl)c1S(=O)(=O)C(C)C,-0.95

# High-throughput results from PubChem.
